# According to publication PMC7862700, “An all-to-all approach to the identification of sequence-specific readers for epigenetic DNA modifications on cytosine”:
# What was measured:
# Assay in all cases: DAPPL (digital affinity profiling via proximity ligation, sequencing); 10 mM Tris-HCl pH 7.5, 50 mM NaCl, 1 mM DTT, 4% glycerol, room temperature, 30 min; GST-TFs on glutathione beads, 16-mer random dsDNA library, 0.1% formaldehyde crosslink after washing; high values mean tight binding
# FEV = target: T1, FEV (Homo sapiens, UniProt Q99581 1-238); details: protein: recombinant; tags: N-terminal GST; dsDNA, one strand shown
# T1 sequence: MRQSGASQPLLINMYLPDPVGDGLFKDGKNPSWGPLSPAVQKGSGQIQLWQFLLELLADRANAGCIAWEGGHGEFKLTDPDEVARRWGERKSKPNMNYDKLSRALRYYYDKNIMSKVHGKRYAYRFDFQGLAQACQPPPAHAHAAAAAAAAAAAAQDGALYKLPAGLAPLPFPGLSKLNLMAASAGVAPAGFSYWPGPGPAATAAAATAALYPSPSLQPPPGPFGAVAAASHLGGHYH
# Summary of the method: (§1)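 Binding signal is given per hexamer as its read frequency for a factor divided by its frequency in the tag-only sample. GST-fused human transcription factors were expressed in yeast, captured on glutathione beads, barcoded with DNA and pooled with that sample, then incubated with 200 nmole of a 16-mer random double-stranded DNA library in Tris/NaCl/DTT/glycerol buffer for 30 min at room temperature. The pools were then washed, crosslinked, proximity-ligated, amplified by PCR and sequenced on an Illumina NextSeq500.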
# ETV5 = ETV5 (Homo sapiens, UniProt P41161 1-510); details: protein: recombinant; tags: N-terminal GST; dsDNA, one strand shown
# Summary of the method: as §1
# HSF1 = HSF1 (Homo sapiens, UniProt Q00613 1-529); details: protein: recombinant; tags: N-terminal GST; chain copies: 3; dsDNA, one strand shown
# Summary of the method: as §1
# SPIC = target: T2, SPIC (Homo sapiens, UniProt Q8N5J4 1-248); details: protein: recombinant; tags: N-terminal GST; dsDNA, one strand shown
# T2 sequence: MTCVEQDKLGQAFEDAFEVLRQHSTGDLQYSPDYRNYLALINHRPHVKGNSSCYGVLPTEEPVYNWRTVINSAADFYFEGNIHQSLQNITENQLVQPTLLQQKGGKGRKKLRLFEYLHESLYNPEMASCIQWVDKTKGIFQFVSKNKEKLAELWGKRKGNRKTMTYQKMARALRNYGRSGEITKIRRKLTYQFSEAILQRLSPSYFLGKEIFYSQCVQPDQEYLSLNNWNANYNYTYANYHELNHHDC
# Summary of the method: as §1
# ELF4 = ELF4 (Homo sapiens, UniProt Q99607 1-663); details: protein: recombinant; tags: N-terminal GST; dsDNA, one strand shown
# Summary of the method: as §1
# ELK4 = target: T3, ELK4 (Homo sapiens, UniProt P28324-2 1-405); details: protein: recombinant; tags: N-terminal GST; dsDNA, one strand shown
# T3 sequence: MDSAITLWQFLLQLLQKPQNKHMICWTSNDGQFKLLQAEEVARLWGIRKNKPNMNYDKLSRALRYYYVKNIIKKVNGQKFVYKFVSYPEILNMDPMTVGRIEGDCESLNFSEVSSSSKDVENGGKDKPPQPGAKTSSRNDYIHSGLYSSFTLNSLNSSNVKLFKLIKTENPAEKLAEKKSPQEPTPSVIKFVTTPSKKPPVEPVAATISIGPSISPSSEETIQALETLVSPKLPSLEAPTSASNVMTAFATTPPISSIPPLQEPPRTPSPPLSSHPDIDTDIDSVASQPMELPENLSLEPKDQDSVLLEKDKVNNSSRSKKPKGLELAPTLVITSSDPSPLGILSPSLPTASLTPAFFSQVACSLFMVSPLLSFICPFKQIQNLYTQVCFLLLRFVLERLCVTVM
# Summary of the method: as §1
# ETV2 = target: T4, ETV2 (Homo sapiens, UniProt O00321 1-342); details: protein: recombinant; tags: N-terminal GST; dsDNA, one strand shown
# T4 sequence: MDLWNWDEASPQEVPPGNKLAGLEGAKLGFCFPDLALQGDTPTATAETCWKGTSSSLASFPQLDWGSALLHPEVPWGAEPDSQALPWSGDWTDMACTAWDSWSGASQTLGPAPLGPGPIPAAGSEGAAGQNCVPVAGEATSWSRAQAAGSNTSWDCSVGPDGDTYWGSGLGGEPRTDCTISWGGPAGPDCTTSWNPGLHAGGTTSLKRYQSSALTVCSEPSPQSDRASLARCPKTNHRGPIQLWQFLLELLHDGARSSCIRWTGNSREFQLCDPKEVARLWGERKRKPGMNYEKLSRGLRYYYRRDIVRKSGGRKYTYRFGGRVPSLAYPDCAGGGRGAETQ
# Summary of the method: as §1
# ELF3 = target: T5, ELF3 (Homo sapiens, UniProt P78545 1-371); details: protein: recombinant; tags: N-terminal GST; dsDNA, one strand shown
# T5 sequence: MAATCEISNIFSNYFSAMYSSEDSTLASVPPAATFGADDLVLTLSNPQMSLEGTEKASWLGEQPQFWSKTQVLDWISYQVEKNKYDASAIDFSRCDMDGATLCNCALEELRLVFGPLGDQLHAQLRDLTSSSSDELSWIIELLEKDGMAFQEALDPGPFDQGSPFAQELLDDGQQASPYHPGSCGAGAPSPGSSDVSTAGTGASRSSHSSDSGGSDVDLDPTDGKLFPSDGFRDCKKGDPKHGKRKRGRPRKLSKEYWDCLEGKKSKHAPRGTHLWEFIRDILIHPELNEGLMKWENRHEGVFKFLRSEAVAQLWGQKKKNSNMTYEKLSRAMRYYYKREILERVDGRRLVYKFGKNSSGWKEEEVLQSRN
# Summary of the method: as §1
# CRX = CRX (Homo sapiens, UniProt O43186 1-299); details: protein: recombinant; tags: N-terminal GST; dsDNA, one strand shown
# Summary of the method: as §1
# ETV1 = ETV1 (Homo sapiens, UniProt P50549 1-477); details: protein: recombinant; tags: N-terminal GST; dsDNA, one strand shown
# Summary of the method: as §1
# ERF = target: T6, ERF (Homo sapiens, UniProt P50548 1-548); details: protein: recombinant; tags: N-terminal GST; dsDNA, one strand shown
# T6 sequence: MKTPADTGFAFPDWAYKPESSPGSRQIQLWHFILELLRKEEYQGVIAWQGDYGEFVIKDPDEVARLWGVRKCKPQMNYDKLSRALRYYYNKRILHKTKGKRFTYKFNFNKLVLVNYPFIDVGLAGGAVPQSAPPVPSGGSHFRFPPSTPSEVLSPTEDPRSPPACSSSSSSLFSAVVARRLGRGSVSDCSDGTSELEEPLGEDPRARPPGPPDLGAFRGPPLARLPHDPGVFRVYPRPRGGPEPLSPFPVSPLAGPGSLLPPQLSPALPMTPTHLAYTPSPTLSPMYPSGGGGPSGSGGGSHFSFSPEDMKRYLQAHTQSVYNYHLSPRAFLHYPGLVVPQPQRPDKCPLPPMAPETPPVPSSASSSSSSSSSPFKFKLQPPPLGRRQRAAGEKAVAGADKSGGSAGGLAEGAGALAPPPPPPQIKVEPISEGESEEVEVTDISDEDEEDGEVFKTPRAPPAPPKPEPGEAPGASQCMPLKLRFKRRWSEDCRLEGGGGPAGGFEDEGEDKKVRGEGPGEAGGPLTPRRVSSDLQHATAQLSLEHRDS
# Summary of the method: as §1
# ETV3L = target: T7, ETV3L (Homo sapiens, UniProt Q6ZN32 1-361); details: protein: recombinant; tags: N-terminal GST; dsDNA, one strand shown
# T7 sequence: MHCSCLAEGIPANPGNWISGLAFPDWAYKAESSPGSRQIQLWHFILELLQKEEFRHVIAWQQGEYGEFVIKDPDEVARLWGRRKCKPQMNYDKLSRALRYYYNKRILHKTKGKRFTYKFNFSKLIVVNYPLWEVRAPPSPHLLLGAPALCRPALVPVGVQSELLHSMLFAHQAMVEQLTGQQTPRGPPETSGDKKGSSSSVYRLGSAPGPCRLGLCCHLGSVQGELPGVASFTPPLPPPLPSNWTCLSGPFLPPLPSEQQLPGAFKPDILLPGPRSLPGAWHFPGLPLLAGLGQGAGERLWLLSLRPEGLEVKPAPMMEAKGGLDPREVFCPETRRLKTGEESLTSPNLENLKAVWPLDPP
# Summary of the method: as §1
# ETS2 = target: T8, ETS2 (Homo sapiens, UniProt P15036 1-469); details: protein: recombinant; tags: N-terminal GST; dsDNA, one strand shown
# T8 sequence: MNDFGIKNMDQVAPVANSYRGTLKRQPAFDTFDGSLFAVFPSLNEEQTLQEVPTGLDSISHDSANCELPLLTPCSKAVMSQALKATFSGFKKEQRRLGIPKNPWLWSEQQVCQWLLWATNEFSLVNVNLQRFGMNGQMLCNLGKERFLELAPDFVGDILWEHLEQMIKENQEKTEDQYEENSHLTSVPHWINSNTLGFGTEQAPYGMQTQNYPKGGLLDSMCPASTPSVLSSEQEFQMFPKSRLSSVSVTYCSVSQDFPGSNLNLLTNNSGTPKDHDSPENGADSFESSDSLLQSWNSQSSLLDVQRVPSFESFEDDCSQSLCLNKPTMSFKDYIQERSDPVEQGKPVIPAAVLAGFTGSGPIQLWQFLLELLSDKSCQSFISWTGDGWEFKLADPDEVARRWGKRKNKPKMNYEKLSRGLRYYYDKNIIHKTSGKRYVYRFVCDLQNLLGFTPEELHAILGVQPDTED
# Summary of the method: as §1
# SPDEF = target: T9, SPDEF (Homo sapiens, UniProt O95238 1-335); details: protein: recombinant; tags: N-terminal GST; dsDNA, one strand shown
# T9 sequence: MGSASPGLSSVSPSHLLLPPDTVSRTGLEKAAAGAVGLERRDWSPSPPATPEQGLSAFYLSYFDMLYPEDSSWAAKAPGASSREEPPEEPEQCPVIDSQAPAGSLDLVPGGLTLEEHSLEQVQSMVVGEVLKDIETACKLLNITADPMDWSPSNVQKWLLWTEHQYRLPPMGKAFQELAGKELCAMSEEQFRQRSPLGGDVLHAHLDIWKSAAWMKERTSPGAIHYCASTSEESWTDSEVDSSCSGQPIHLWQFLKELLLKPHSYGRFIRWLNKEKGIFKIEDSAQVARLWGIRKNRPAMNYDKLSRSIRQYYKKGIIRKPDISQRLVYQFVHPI
# Summary of the method: as §1
# ETV7 = target: T10, ETV7 (Homo sapiens, UniProt Q9Y603 1-341); details: protein: recombinant; tags: N-terminal GST; dsDNA, one strand shown
# T10 sequence: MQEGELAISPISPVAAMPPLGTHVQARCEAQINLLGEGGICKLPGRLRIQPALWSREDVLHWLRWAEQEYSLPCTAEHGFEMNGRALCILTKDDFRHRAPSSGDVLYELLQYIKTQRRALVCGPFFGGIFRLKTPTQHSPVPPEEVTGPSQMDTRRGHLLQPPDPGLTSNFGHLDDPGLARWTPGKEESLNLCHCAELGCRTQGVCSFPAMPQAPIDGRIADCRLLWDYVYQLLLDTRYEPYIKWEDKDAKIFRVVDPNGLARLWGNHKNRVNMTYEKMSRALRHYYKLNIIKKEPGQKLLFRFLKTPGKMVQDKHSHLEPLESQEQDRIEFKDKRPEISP
# Summary of the method: as §1
# ELF5 = target: T11, ELF5 (Homo sapiens, UniProt Q9UKW6-2 1-255); details: protein: recombinant; tags: N-terminal GST; dsDNA, one strand shown
# T11 sequence: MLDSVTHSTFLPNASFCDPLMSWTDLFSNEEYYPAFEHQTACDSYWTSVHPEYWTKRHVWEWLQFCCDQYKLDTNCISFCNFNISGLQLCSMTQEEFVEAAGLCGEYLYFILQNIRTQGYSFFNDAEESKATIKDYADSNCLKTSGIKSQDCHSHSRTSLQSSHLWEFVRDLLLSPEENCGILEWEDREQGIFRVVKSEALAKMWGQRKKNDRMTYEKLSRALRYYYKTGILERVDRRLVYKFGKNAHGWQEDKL
# Summary of the method: as §1
# ETV3 = target: T12, ETV3 (Homo sapiens, UniProt P41162-2 1-143); details: protein: recombinant; tags: N-terminal GST; dsDNA, one strand shown
# T12 sequence: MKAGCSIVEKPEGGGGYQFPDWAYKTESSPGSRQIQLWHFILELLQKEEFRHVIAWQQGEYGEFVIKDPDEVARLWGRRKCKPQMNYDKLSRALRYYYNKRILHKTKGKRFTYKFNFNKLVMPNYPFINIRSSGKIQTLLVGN
# Summary of the method: as §1
# ETV6 = ETV6 (Homo sapiens, UniProt P41212 1-452); details: protein: recombinant; tags: N-terminal GST; dsDNA, one strand shown
# Summary of the method: as §1
# Sequence of CRX (O43186 whole entry): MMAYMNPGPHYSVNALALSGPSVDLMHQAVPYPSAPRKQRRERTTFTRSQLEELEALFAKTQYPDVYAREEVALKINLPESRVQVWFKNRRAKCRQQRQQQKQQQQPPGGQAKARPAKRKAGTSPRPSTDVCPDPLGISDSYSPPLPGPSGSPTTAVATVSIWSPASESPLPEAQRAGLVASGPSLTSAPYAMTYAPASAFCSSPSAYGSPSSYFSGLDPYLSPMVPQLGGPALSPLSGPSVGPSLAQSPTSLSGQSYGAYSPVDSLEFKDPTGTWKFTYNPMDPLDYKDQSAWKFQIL
# Sequence of ELF4 (Q99607 whole entry): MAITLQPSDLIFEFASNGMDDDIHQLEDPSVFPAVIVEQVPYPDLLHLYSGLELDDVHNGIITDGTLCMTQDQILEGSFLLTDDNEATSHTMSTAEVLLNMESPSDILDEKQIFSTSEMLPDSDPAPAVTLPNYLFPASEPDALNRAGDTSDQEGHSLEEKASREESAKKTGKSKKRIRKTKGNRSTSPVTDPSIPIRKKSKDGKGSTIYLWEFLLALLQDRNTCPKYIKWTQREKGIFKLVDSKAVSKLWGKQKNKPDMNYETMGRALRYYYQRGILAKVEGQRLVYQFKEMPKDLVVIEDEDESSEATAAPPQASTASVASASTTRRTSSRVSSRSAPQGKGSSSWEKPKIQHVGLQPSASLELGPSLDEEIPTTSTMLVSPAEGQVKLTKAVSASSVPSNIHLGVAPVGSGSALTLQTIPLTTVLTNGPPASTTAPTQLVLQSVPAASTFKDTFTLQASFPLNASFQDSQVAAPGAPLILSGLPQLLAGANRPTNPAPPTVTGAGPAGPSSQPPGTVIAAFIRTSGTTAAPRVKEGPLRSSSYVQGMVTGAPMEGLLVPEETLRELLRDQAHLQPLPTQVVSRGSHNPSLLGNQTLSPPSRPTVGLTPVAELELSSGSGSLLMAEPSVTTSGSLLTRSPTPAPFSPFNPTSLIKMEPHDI
# Sequence of ETV1 (P50549 whole entry): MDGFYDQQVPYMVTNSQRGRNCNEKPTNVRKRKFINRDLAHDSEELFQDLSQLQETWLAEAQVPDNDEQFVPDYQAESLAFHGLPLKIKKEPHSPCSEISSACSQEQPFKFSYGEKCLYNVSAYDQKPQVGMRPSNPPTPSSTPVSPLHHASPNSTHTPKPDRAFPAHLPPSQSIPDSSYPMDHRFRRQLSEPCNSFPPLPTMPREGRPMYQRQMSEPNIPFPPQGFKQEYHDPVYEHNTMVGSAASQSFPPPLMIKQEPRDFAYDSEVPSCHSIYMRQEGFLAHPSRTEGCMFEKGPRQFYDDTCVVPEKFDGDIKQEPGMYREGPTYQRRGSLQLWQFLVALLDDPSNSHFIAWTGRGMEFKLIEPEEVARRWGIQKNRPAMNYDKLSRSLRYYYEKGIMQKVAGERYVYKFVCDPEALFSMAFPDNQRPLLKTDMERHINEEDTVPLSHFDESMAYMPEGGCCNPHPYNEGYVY
# Sequence of ETV5 (P41161 whole entry): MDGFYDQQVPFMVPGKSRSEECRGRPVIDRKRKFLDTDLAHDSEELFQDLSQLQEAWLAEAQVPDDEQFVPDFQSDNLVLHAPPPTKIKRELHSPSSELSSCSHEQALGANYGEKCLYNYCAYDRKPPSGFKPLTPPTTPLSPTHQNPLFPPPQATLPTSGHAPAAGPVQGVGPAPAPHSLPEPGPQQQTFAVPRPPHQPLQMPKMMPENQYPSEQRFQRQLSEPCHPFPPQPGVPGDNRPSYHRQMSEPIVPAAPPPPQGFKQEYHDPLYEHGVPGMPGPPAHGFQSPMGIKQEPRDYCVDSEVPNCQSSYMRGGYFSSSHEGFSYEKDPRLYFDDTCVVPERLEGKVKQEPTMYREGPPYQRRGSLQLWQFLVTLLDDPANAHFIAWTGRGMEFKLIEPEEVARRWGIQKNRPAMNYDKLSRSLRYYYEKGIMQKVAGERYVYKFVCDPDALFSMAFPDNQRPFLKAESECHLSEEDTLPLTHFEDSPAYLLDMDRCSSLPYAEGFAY
# Sequence of ETV6 (P41212 whole entry): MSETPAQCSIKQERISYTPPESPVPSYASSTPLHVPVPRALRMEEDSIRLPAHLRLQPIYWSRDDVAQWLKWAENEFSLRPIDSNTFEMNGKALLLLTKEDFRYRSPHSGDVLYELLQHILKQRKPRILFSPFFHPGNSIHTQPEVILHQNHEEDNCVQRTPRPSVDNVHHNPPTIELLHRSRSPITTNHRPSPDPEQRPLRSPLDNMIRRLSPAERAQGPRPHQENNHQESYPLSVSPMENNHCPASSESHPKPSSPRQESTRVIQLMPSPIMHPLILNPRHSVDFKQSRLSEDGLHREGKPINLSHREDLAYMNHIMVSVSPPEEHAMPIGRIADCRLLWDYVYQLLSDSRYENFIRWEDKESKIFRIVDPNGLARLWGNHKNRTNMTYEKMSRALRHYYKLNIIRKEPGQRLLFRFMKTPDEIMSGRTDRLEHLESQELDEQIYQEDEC
# Sequence of HSF1 (Q00613 whole entry): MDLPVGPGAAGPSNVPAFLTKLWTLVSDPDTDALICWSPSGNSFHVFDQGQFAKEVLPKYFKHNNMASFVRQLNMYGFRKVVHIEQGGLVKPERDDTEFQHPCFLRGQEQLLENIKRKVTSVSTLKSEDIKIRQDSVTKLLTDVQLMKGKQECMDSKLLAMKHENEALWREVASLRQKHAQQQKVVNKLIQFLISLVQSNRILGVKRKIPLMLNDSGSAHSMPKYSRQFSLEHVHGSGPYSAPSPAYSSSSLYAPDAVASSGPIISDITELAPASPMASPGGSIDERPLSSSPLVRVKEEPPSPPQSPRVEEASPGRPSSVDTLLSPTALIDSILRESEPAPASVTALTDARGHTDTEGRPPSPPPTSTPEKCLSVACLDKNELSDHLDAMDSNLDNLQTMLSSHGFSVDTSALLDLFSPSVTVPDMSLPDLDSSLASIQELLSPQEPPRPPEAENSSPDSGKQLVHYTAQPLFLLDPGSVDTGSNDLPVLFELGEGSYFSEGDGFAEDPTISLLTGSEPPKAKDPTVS
sequence,measurement,setting,value
ATCGAA,binding signal,FEV,"1.08 fold enrichment (6-mer frequency, TF over GST control)"
same,binding signal,ETV5,"1.16 fold enrichment (6-mer frequency, TF over GST control)"
same,binding signal,HSF1,"1.87 fold enrichment (6-mer frequency, TF over GST control)"
same,binding signal,SPIC,"1.11 fold enrichment (6-mer frequency, TF over GST control)"
same,binding signal,ELF4,"1.14 fold enrichment (6-mer frequency, TF over GST control)"
same,binding signal,ELK4,"1.14 fold enrichment (6-mer frequency, TF over GST control)"
same,binding signal,ETV2,"1.07 fold enrichment (6-mer frequency, TF over GST control)"
same,binding signal,ELF3,"1.07 fold enrichment (6-mer frequency, TF over GST control)"
same,binding signal,CRX,"1.31 fold enrichment (6-mer frequency, TF over GST control)"
same,binding signal,ETV1,"1.13 fold enrichment (6-mer frequency, TF over GST control)"
same,binding signal,ERF,"1.18 fold enrichment (6-mer frequency, TF over GST control)"
same,binding signal,ETV3L,"1.16 fold enrichment (6-mer frequency, TF over GST control)"
same,binding signal,ETS2,"1.2 fold enrichment (6-mer frequency, TF over GST control)"
same,binding signal,SPDEF,"1.09 fold enrichment (6-mer frequency, TF over GST control)"
same,binding signal,ETV7,"1.25 fold enrichment (6-mer frequency, TF over GST control)"
same,binding signal,ELF5,"1.05 fold enrichment (6-mer frequency, TF over GST control)"
same,binding signal,ETV3,"1.03 fold enrichment (6-mer frequency, TF over GST control)"
same,binding signal,ETV6,"1.05 fold enrichment (6-mer frequency, TF over GST control)"
